# Assay outcomes as filed in PubChem BioAssay.
# MITF inh: MITF inhibitors, primary screen, biochemical, AlphaScreen, human. Microphthalmia-associated transcription factor (Homo sapiens), O75030. AlphaScreen MITF homodimerization, bead proximity signal. inhibition, % at 2.6 µM. hit rate 0.91% among 650,000. AID 1259374, 2018; in the data active = inhibition above about 50%;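 also: 0% = vehicle wells with protein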
# FBW7 activator: FBW7 E3 ligase activators, primary screen, biochemical, AlphaScreen, human | F-box/WD repeat-containing protein 7 (Homo sapiens), Q969H0 | AlphaScreen FBW7–phospho-cyclin E peptide binding, activator screen | normalized activity (activation), % at 26.1 µM | hit rate 0.13% among 650,000 | AID 1259310, 2017; in the data active = normalized activity above about 1.9%;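 also: purified mutant Fbw7 with reduced substrate affinity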
# GPR151 ag: activators of human GPR151, primary screen, cell-based, PathHunter beta-arrestin, luminescence | hit rate 1% among 650,000 | activation, % at 11.2 µM | PathHunter beta-arrestin GPR151 cells; in the data active = activation above about 4.9%;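 also: 0% = median of compound wells and 100% = cells with positive control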
# Target sequence (Q8TDV0 whole entry, looked up): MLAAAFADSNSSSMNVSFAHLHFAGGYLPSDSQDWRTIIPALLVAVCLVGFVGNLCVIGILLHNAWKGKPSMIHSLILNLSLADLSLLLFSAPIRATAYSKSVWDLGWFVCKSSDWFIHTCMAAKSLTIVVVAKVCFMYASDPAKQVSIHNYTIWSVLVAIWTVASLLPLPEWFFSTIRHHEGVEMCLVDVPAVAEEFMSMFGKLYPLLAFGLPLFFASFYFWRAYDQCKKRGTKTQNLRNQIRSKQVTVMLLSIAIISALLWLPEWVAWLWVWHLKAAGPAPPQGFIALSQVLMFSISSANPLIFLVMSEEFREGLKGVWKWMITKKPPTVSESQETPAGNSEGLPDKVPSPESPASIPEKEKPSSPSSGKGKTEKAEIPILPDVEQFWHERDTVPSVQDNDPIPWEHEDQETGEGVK
# TEAD-YAP block: TEAD-YAP interaction inhibition, primary screen, TEAD-YAP interaction inhibitor project, luminescence, HEK-TIYL cells | hit rate 1.4% among 640,000 | inhibition, % at 9.12 µM | TEAD-Gal4/YAP UAS-luciferase luminescence; in the data active = inhibition above about 32%;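 also: 0% = median of test compound wells and 100% = reference inhibitor wells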
# MITF inh conf: MITF inhibitors, retest of hits, confirmation, biochemical, AlphaScreen, triplicate; AID 1259372, 2018; hit rate 16% among 4,700; AlphaScreen MITF homodimerization, biotin/His-MITF beads; inhibition, % at 2.6 µM; shares compounds with MITF inh;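 active = inhibition above a cutoff derived from the DMSO control wells, cut at about 28% in these data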;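 also: 0% = MITF dimer wells with DMSO only; inhibitors lower the bead chemiluminescence by keeping MITF from dimerizing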
# AlphaScreen DR: AlphaScreen optical interference compounds, dose response, counter-screen, biochemical, HTS. shares compounds with MITF inh. AlphaScreen optical interference counterscreen, cell-free. IC50, µM. hit rate 6% among 480. AID 1259373, 2018; call rule not given here
# AS interf ctr: AlphaScreen optical interference compounds, counter-screen for MITF inhibitor project, biochemical, triplicate; shares compounds with MITF inh; LysRS AlphaScreen counterscreen, signal interference; inhibition, % at 2.6 µM; hit rate 7.6% among 4,700; AID 1259376, 2018;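 active = inhibition above a cutoff derived from the DMSO control wells, cut at about 30% in these data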
# Numbers without * were called inactive; . = no result given. The list is not random: actives were taken first. Their share in the collection is about 3.5%.
SMILES,MITF inh,FBW7 activator,GPR151 ag,TEAD-YAP block,MITF inh conf,AS interf ctr,others
CCc1ccccc1NC(=O)c1ccc(SCc2ccc(OC)cc2)c([N+](=O)[O-])c1,-5,0,-1,1,.,.,
CCC(CC)NC(=O)c1ccc(Cl)cc1[N+](=O)[O-],74*,0,-1,5,1,9,
O=C(OC1CCOC1=O)c1ccc(S(=O)(=O)NCc2ccco2)cc1 (centres undefined),53*,0,1,6,52*,-8,AlphaScreen DR=>7.1
O=C(CNCCN1CCOCC1)Nc1ccc(N2CCCCC2)cc1,93*,0,0,1,-16,-5,
Cc1cc(O)ccc1C1CCCCC1,-1,0,0,8,.,.,
C[C@@H](OCc1ccccc1)[C@@H]1NC(=O)[C@H]2CN(C(=O)NCc3ccccc3)CCN2C1=O,76*,0,-1,10,71*,-13,AlphaScreen DR=>6.5
Cn1c(=O)c2c(ncn2CC(=O)N/N=C/c2ccccc2C(=O)O)n(C)c1=O,-12,0,0,-5,.,.,
O=C(N/N=C/c1cccc2cccnc12)c1ccncc1,96*,0,0,1,112*,100*,
O=c1c2sc(=S)n(Cc3ccco3)c2nc(SCc2ccc(F)cc2Cl)n1-c1ccccc1,51*,0,-2,-10,-3,9,
Cc1ncoc1C(=O)Nc1ccc(Cl)cc1,7,0,-1,-33,.,.,
CCOC(=O)c1c(NC(=O)CSc2nnc(CNC(=O)COc3ccccc3)n2CCc2ccccc2)sc2c1CCCCC2,-6,0,-1,-5,.,.,
CN1CCN(CCOc2ccc(C(=O)c3ccccc3)cc2)CC1,81*,1,3,-17,3,0,
C=CCc1cc(Cl)ccc1OCCCN1CCOCC1,71*,0,4,11,-1,7,
CCOc1ccc(NC(=O)c2ccccc2NC(=O)CN2CCC(C(N)=O)CC2)cc1,3,0,4,-3,.,.,
C=CCc1ccc(OCCCCN2CCNCC2)c(OC)c1,67*,0,2,-11,6,1,
Cc1nc2ccccn2c1-c1csc(Nc2ccc(S(N)(=O)=O)cc2)n1,5,0,0,-3,.,.,
CC1CC(C)CN(C(=O)c2ccc(N3CC4CC(C3)c3cccc(=O)n3C4)c(NC(=O)c3cc4ccccc4oc3=O)c2)C1 (centres undefined),0,0,1,-17,.,.,
COc1ccc(CCNCC(=O)Nc2ccccc2N2CCCCC2)cc1,61*,0,0,-4,9,16,
Cc1cc2nc(-c3ccc(NC(=O)c4ccc(Cl)cc4Cl)cc3)oc2cc1C,-4,0,1,-17,.,.,
O=C(NCC(c1cccs1)S(=O)(=O)c1ccc(Cl)cc1)c1ccco1 (centres undefined),70*,2,2,-3,59*,-15,AlphaScreen DR=>6.6
O=C(NCc1cccs1)c1ccc(OCC(=O)C2CC2)cc1,3,0,1,-13,.,.,
CCc1ccc(NC(=O)CSC2=C(C#N)C(c3cccs3)C(C(=O)Nc3ccccc3)=C(C)N2)cc1 (centres undefined),57*,0,0,11,3,2,
NS(=O)(=O)c1cccc(Nc2nccc(Oc3ccccc3)n2)c1,3,0,0,-6,.,.,
CCN1CCN(C(c2nnnn2CCOC)C(C)C)CC1 (centres undefined),20,0,0,13,.,.,
Cc1ccc(-c2c3c(nc4sc(C(=O)Nc5ccccc5)c(N)c24)CCCC3)cc1,-17,0,-2,2,.,.,
SMILES,MITF inh,FBW7 activator,GPR151 ag,TEAD-YAP block,MITF inh conf,AS interf ctr,others
Cc1cc(NC(=O)C(C)NCCc2ccccc2)no1 (centres undefined),22,0,1,-1,.,.,
O=c1cc(N2CCN(c3ccccc3F)CC2)[nH]c(=O)n1-c1ccc(Cl)cc1,3,0,-1,7,.,.,
COC(=O)CCNC(=O)Cn1ccc2ccccc2c1=O,6,0,0,2,.,.,
CN(CC(=O)Nc1ccc2c(c1)OCCO2)S(=O)(=O)c1cccc2nsnc12,1,0,-1,-11,.,.,
COc1cccc(CN2CCN(Cc3ccc(OC)c(OC)c3OC)CC2)c1,66*,0,0,6,3,14,
CSc1ccc(Cc2nnc(NC(=O)C34CC5CC(CC(C5)C3)C4)o2)cc1,52*,0,-1,11,-9,19,
OCCN1CCN(c2cc(-c3ccccc3F)nc(-c3ccccc3)n2)CC1,53*,0,1,7,16,13,
Cc1cccc2cc(CN(Cc3ccccc3Cl)C(=O)c3cccnc3)c3nnnn3c12,-3,0,-1,5,.,.,
COc1ccc(C(=O)N2CCC(C(N)=O)(N3CCCCC3)CC2)c(OC)c1,5,0,0,0,.,.,
CCN1CCN(CCCOc2ccc(C)cc2Cl)CC1,68*,0,0,-6,12,14,
CC(=O)c1cccc(-c2cc(C(=O)NC3CC3)ccn2)c1,24,0,-2,0,.,.,
O=C(COc1ccc(Cl)cc1Cl)Nc1ncnc2sc3c(c12)CCCC3,-13,0,-1,6,.,.,
O=C1Nc2cc(Cl)ccc2Oc2cc([N+](=O)[O-])cc(Oc3ccc(Cl)cc3)c21,17,0,1,-6,.,.,
COC(=O)c1c(N)n(-c2cccc(O)c2)c2nc3ccccc3nc12,13,0,1,-2,.,.,
O=C(CSc1nnnn1C1CCCCC1)c1ccccc1,5,0,0,-1,.,.,
CCCNC(=O)C1CC(c2ccc(OC)cc2)=NO1 (centres undefined),8,0,0,-2,.,.,
O=C(NCC1COc2ccccc2O1)c1cnc(N2CCN(c3ncccn3)CC2)c2ccccc12 (centres undefined),-12,0,1,23,.,.,
COc1cccc(CN2CCN(Cc3cc(OC)ccc3OC)CC2)c1,75*,0,1,8,-4,1,
Fc1ccc(N2CCN(Cc3ccc(Br)o3)CC2)cc1,51*,0,2,0,3,6,
Cc1ccc(C)c(NNC(=O)C(=O)NNc2cc(C)ccc2C)c1,51*,0,1,-2,2,-4,
O=[N+]([O-])c1cccc(N(CC2CO2)S(=O)(=O)c2ccccc2)c1 (centres undefined),51*,0,0,-3,-1,-9,
CCc1ccc(CN2CCN(C3CCCCC3)CC2)cc1,62*,0,0,0,-1,-1,
CC(NC(=O)c1cc(S(=O)(=O)N2CCc3ccccc32)cn1C)c1ccccc1 (centres undefined),-13,0,2,-11,.,.,
O=[N+]([O-])c1ccccc1CN1CCN(C2CCCCC2)CC1,64*,0,1,-5,0,0,
COc1cc(CNC(=O)CCN2Cc3cc(Cl)ccc3OC(C)C2)cc(OC)c1OC (centres undefined),-4,0,0,-2,.,.,
SMILES,MITF inh,FBW7 activator,GPR151 ag,TEAD-YAP block,MITF inh conf,AS interf ctr,others
O=C(CCS(=O)(=O)c1ccc(Br)s1)NC1CCCc2ccccc21 (centres undefined),-4,0,0,7,.,.,
Cn1c(-c2cccc([N+](=O)[O-])c2)cnc1NCc1cccc(F)c1,52*,0,0,-11,-8,-8,
CC1CC(C)(C)Cc2c1sc(NC(=O)c1ccco1)c2C#N (centres undefined),84*,0,1,-38,-2,-8,
OCc1nc2ccccc2n1Cc1ccccc1F,-3,0,0,-15,.,.,
O=[N+]([O-])c1ccc(CN2CCC(N3CCCCCC3)CC2)cc1,14,0,1,1,.,.,
CCN(CC(=O)Nc1cccc(OC)c1)CC(=O)Nc1ccc(C)cc1Cl,62*,0,2,8,4,18,
